ALDH1A1 block: ALDH1A1 (human) enzyme inhibition; P00352; Purified ALDH1A1, NADH fluorescence, propionaldehyde substrate; Potency, µM (highest dose often 75.3 µM), inactives show at the highest dose activity, negative = inhibition, actives largely listed as inhibitors; actives 7.3% (n = 220,000); AID 1030;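 further: plate controls were no enzyme wells and a reference inhibitor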
Target sequence (P00352 whole entry, looked up): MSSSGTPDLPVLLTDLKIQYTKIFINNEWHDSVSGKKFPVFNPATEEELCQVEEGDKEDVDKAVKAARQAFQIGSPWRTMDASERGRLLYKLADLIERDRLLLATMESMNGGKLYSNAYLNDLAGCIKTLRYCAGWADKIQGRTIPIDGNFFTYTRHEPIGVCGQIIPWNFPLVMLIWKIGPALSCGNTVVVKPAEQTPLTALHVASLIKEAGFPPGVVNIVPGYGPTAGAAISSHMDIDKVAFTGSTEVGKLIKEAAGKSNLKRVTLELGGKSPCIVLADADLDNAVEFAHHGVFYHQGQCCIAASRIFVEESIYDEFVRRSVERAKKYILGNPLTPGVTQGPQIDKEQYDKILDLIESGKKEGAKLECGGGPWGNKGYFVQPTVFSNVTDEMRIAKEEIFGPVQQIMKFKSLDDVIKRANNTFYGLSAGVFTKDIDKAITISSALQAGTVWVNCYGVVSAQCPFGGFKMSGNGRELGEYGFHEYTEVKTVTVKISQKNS
LMNA splice mod: changes lamin A minigene splicing in HeLa cells | actives 0.01% (n = 200,000) | HeLa LMNA splicing GFP/RFP minigene ratio, 48 h | AID 1487 | Potency, µM (series often up to 46.1 µM), for inactives: at the top dose ratio change, negative = inhibition, hits mostly inhibitors; active means well fitted inhibition curve with a large enough effect in the signal ratio, with a control signal flat, not every such curve was filed as active; inconclusive means small, poorly fitted or top-dose-only effect, or effect the other way, or a change in a side signal; the % refers to the signal ratio; further: on the % scale 0 is the no-effect control and ±100 the full control effect
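S3 HeLa cells stably expressing lamin A-EGFP splicing minigene plus DsRed2, 600 cells/well, 48 h compound exposure at 37C. Laser-scanning cytometry; analysed as GFP (500-530 nm)/RFP (575-640 nm) total intensity ratio; 0.5% DMSO vehicle.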
HttQ103 aggreg: mutant huntingtin aggregation inhibition. PC12 HttQ103-GFP aggregates, Acumen cytometry, 40 h. Potency, µM (series often up to 46.1 µM), without a hit: at the highest dose activity change, negative = inhibition, hits mostly inhibitors. actives 1.1% (n = 220,000). AID 1688; active means well fitted curve in the direction sought with a large enough effect; inconclusive means small, poorly fitted or top-dose-only effect, or another doubt; inactive means no such curve, though single readings can be large; an effect the other way counts as inactive or inconclusive; further: on the % scale 0 is the no-effect control and ±100 the full control effect; nearly all actives have a fitted effect of over 60% in size
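Inducible Q103 Huntingtin exon 1–GFP PC12 line, 1500 cells/well in phenol red free DMEM with 5% equine and 5% calf serum. Tebufenozide 100 nM induced expression; compounds titrated; aggregates quantified by cytometry.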
HPGD inh: blocks human HPGD enzyme activity; P15428; purified HPGD, NADH fluorescence kinetic, PGE2 substrate; Potency, µM, inactives show at the highest dose activity change, negative = inhibition, most hits filed as inhibitors; actives 4.3% (n = 150,000); AID 894; further: on the % scale 0 is the no-effect control and ±100 the full control effect
Target sequence (P15428 whole entry, looked up): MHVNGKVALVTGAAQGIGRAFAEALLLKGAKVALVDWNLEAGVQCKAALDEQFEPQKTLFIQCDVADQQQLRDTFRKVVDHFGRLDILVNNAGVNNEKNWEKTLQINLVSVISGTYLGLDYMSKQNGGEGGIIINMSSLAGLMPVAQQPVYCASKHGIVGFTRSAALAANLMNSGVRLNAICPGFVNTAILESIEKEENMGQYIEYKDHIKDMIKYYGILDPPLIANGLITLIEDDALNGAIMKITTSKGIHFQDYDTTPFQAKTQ
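20 nM HPGD preincubated 15 min at room temperature with compound in 50 mM Tris-HCl pH 8, 0.01% Tween 20. Started with 1 mM NAD+ and 30 uM prostaglandin E2; NADH fluorescence (360/450 nm) read 5 times over 30-s intervals, last minus first.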
HTT ATP protect: protects HTT-Q103 PC12 cells, measured by ATP; PC12 HTT-Q103 induced, cytoprotection, ATP luminescence, 40 h; Potency, µM (doses to about 56.4 µM), for inactives: cytoprotection (ATP increase), most hits filed as activators; actives 0.14% (n = 230,000); AID 1471; active means well fitted curve in the direction sought with a large enough effect; inconclusive means small, poorly fitted or top-dose-only effect, or another doubt; inactive means no such curve, though single readings can be large; an effect the other way counts as inactive or inconclusive; further: % of control where 0% means no effect; nearly all actives have a fitted effect of over 45% in size
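Cells were plated at 1500 per well in phenol red-free DMEM with 5% equine and 5% calf serum. Tebufenozide (100 nM final) and compounds were added, then ATPlite reagent, and luminescence was read.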
JMJD2E inh: inhibitors of human JMJD2E histone demethylase | JMJD2E catalytic domain, FDH-coupled NADH fluorescence (FDH is formaldehyde dehydrogenase) | Potency, µM (series often up to 57.1 µM), for the others: at the top dose activity change, negative = inhibition, usual class: inhibitors | actives 1.6% (n = 230,000) | AID 2147;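 further: 0% = wells with enzyme and -100% = buffer wells without enzyme; nearly all actives have a fitted effect of over 50% in size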
Active calls of the source: *; i = inactive; ? = inconclusive; / = no result given; ! = a repeat was not active; [ ] = remark or other dose. The list is not random: actives were taken first. Their share in the collection is about 9.2%. Unless noted, the call rests on the fitted dose curve; in most records, active means well fitted inhibition curve with a large enough effect (not every such curve was filed as active); inconclusive means small, poorly fitted or top-dose-only effect, or another doubt; inactive means no such curve, though single readings can be large or run the other way. Potency means the concentration at half of the fitted maximal effect.

SMILES | ALDH1A1 block | LMNA splice mod | HttQ103 aggreg | HPGD inh | HTT ATP protect | JMJD2E inh
N#C/C(=C\c1ccc(OCc2ccc(C(=O)O)cc2)cc1)C(=O)N1CCOCC1 | -2% | 0% | 15% | 14µM* | -3%[10 µM] | -18%
COc1ccc(NC(=O)CN(Cc2ccccc2)S(=O)(=O)c2ccc3nc(C)sc3c2)cc1 | / | -9%[46 µM] | / | / | / | /
N#C/C(=C/c1ccc(N2CCCCCC2)o1)c1ccc(Cl)cc1 | 7.9µM* | ? | -31% | ? | 36% | -28%
CC[C@H](C(=O)[C@H](C)[C@H](O)[C@H](C)CCc1ccc(C)c(O)c1C(=O)O)[C@H]1O[C@](CC)([C@@H]2CC[C@@](O)(CC)[C@H](C)O2)C[C@H]1C | 8%[20.9 µM] | ? | / | -8% | -270%[17.1 µM] | ?
CN(CC(=O)Nc1ccc(C#N)cc1)Cc1ccc(Cl)cc1 | -9% | -13% | -21% | 5% | 16%[10 µM] | 0%
CCOC(=O)c1cc(-c2ccccc2)sc1N | 11µM* | -5% | -19% | 11µM* | -26%[10 µM] | -6%
COC(=O)c1c(NC(=O)/C=C/C(=O)O)sc(C)c1-c1ccc(C(C)C)cc1 | 7.9µM* | ? | -30% | / | -18%[10 µM] | -8%
CC(=O)c1ccc(N2CCN(C(=O)c3ccc4c(=O)n(-c5ccccc5)c(=O)[nH]c4c3)CC2)cc1 | 14µM* | ? | -1% | -29% | -12%[10 µM] | -3%
O=C(CCc1ccccc1)c1ccc2c(c1)OCCCO2 | ? | -13% | 20% | ? | -16% | -4%
Cc1ncc(CN2CCC(CO)(CCc3ccccc3)CC2)s1 | ? | 9%[46 µM] | -9%[9.22 µM] | / | -1%[10 µM] | 4%
CCOC(=O)C(CSCC(=O)c1ccc(Cl)cc1)NC(=O)OC(C)(C)C (stereo not drawn) | 20µM* | 8% | 12% | -9% | -12% | -4%
CCOc1cc(/C=C2\C(=O)N(CCC#N)N=C2C)ccc1OCC(N)=O | -9% | 0%[46 µM] | 7% | / | -15%[10 µM] | ?
COc1ccc(NC(=S)Nc2ccccc2)c(OC)c1 | ? | / | -1% | / | -42% | -5%
O=C(NCc1cccs1)C1CCC(CNS(=O)(=O)c2cccs2)CC1 (stereo not drawn) | 14µM* | 3% | 14% | -8% | 23%[10 µM] | 0%
N#C/C(=C\c1ccc([N+](=O)[O-])cc1)c1ccccn1 | -15% | -8%[46 µM] | ? | / | -70% | -2%
Cc1ccc(Sc2nnc(Cc3ccccc3)c3ccccc23)cc1 | 28µM* | ? | 33%[9.22 µM] | -29% | 2%[10 µM] | -4%
CCN(CC)S(=O)(=O)c1ccc(-c2nnc(SCC(=O)Nc3cc(OC)cc(OC)c3)o2)cc1 | 13µM* | 3% | 8% | -9% | 6% | 1%
O=C(NC(=S)Nc1cc(C(F)(F)F)ccc1N1CCOCC1)c1sc2ccccc2c1Cl | 7.9µM* | -8% | 22% | -13% | 12%[10 µM] | 7%
CCOC(=O)c1c(-c2ccc(-c3ccccc3)cc2)csc1NC(=O)C1C2CCC(O2)C1C(=O)O (stereo not drawn) | ? | 13% | 16% | 14µM* | -38% | ?
CCN1/C(=C2\SC(=S)N(Cc3ccccc3)C2=O)Sc2ccccc21 | -1% | -9% | 5% | -15% | 27%[10 µM] | 9%
C=C[C@](C)(O)CCC=C(C)C | 4% | -3% | / | -14% | / | -6%
CCc1ccc(NC(=S)Nn2cnnc2)cc1 | 1.4µM* | 6%[9.22 µM] | -1% | / | -10% | -27%
C[C@@H](NC(=O)c1nc[nH]c1C(=O)N[C@@H](Cc1ccccc1)C(=O)OC(C)(C)C)c1ccccc1 | 1% | / | 25%[9.22 µM] | / | 15%[10 µM] | 7%
CCOC(=O)CC1COCCN1Cc1cn(C)nc1-c1ccccc1F (stereo not drawn) | 10µM* | / | -1%[9.22 µM] | / | 14%[10 µM] | 1%
Cc1ccc(C(=O)NC(=S)NCC2CCCO2)cc1Br (stereo not drawn) | 8.9µM* | ? | -4% | -11% | / | 0%
SMILES | ALDH1A1 block | LMNA splice mod | HttQ103 aggreg | HPGD inh | HTT ATP protect | JMJD2E inh
CCN1C(=O)c2cccc3c(NS(=O)(=O)c4ccc(NC(C)=O)cc4)ccc1c23 | ? | ? | -23% | -11% | -9%[10 µM] | 2%
CCOc1ccc(S(=O)(=O)Nc2ccc(S(=O)(=O)N3CCCCC3)cc2)cc1 | 2.2µM* | -1% | 6% | -5% | -19% | 11%
CC(=O)Nc1ccc(S(=O)(=O)NCc2ccc(C)cc2)cc1 | -8% | ? | -22% | -15% | -3% | -7%
Nc1nc2c(c(=O)[nH]1)C(c1cccc3ccccc13)C1=C(N2)c2ccccc2C1=O (stereo not drawn) | 3.2µM* | / | -26% | / | -65% | -8%
COc1ccc2[nH]cc(CCNc3ncnc4ccc(-c5ccc6c(c5)OCO6)cc34)c2c1 | 4% | ? | / | / | -259% | /
CCOC(=O)c1cc2c(nc1NC(=S)Nc1ccccc1)CC(C)(C)OC2 | 14µM* | -6% | -4% | -4% | 2%[10 µM] | -24%
COc1ccccc1-n1c(SCC(=O)Nc2ccc3c(c2)OCO3)nc2c(c1=O)SCC2 | 20µM* | -2% | 7% | -18% | 19%[10 µM] | -2%
Cn1cccc1Cc1nnc(SCC(=O)NCc2ccco2)n1-c1ccc(F)cc1 | 13µM* | -4% | -1% | -5% | 16%[10 µM] | ?
CC(=O)Nc1ccc2c(c1)nc1n2CCSC1 | 7% | 4% | 1%[9.22 µM] | -9% | 5% | 0%
COc1ccccc1/C=C/C(=O)OCC(=O)Nc1cc(C(F)(F)F)ccc1N1CCOCC1 | -13% | ? | 12% | / | 32%[10 µM] | ?
CCCCOC(=O)c1ccc(NC(=S)NC(=O)c2c(Br)c(C)nn2C)cc1 | 4µM* | 7% | -10% | -27% | 3%[10 µM] | -3%
Cc1c2ccccc2c(CSC(=N)N)c2ccccc12 | 14µM*! | / | / | ? | -55%[10 µM] | 69%
CC(C)C1N=C2c3ccccc3N=C(SCC(=O)NCc3ccccc3Cl)N2C1=O (stereo not drawn) | / | 9%[46 µM] | / | / | / | /
CCOC(=O)COc1ccc2nsnc2c1Cl | ? | 6% | 23% | ? | -25% | ?
CCCn1c(=O)c2[nH]c(-c3ccc(S(=O)(=O)O)cc3)nc2n(CCC)c1=O | ? | -6% | / | ? | 17%[1.9 µM] | ?
O=C(Nc1ccc(-c2nnc3n2CCCCC3)cc1)c1cc2ccccc2o1 | -1% | -8% | 15% | 2.2µM* | 8%[10 µM] | -4%
Cc1ccc(CN2CCC(CNc3ncnc4onc(-c5ccc(Cl)cc5)c34)CC2)cc1 | / | 1%[46 µM] | / | / | / | /
CCCN1C(=O)/C(=C/c2ccco2)SC1=Nc1ccc(OC)cc1 | 13µM* | 8% | 24% | -6% | -24% | ?
Nc1c(-c2ccc(Cl)cc2)cnn1-c1cc(C(F)(F)F)cc(C(F)(F)F)c1 | / | / | 8%[9.22 µM] | / | 12%[10 µM] | 8%
S=C(NCCc1ccccc1)Nc1cnc2ccccc2c1 | ? | / | -10% | / | / | 25µM*
COc1ccc(C(NC(=O)/C=C/c2ccco2)c2ccc(OC)c(OC)c2)cc1 (stereo not drawn) | 20µM* | ? | 9% | ? | 26%[10 µM] | -16%
